Measured values taken from PubChem BioAssay (EPA / NIEHS).
Results filed as inconclusive are left out. The source holds several records for some structures; these can differ, active in one and inactive in another. Calls of active or inactive are those of the source. The calls were made as follows, unless noted: active = hit-call score of the fitted dose curve at least 0.9, where 1 is the maximum; inactive = score below 0.9.

How the values were obtained:
[1] = IUF_NPC2c_oligodendrocyte_migration_120hr: Leibniz Research Institute for Environmental Medicine (IUF) 120-hour Neural Progenitor Cell Migration Assay for Oligodendrocyte Migration (NPC2c) (AID 2284297);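 also: O4-positive oligodendrocyte migration distance divided by radial glia migration distance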
How it was run: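 Human fetal cortex-derived neural progenitor spheres (0.3 mm) were plated on poly-D-lysine/laminin in N2 differentiation medium and exposed to 7 concentrations for 120 h, with half-medium renewal at day 3. Oligodendrocyte migration distance was normalized to radial glia migration, relative to DMSO.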

[2] = IUF_NPC2a_radial_glia_migration_120hr: Leibniz Research Institute for Environmental Medicine (IUF) 120-hour Neural Progenitor Cell Migration Assay for Radial Glia Migration (NPC2a) (AID 2284298)
How it was run: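 Single 0.3 mm primary human fetal-cortex (GW 16-19) NPC spheres were plated on poly-D-lysine/laminin in N2 differentiation medium and exposed from day 0 for 120 h, half-medium refreshed day 3. Migration distance came from Hoechst nuclei-density imaging, relative to DMSO.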

[3] = IUF_NPC2a_radial_glia_migration_72hr: Leibniz Research Institute for Environmental Medicine (IUF) 72-hour Neural Progenitor Cell Migration Assay for Radial Glia Migration (NPC2a) (AID 2284299)
How it was run: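 Migration out of plated human neural progenitor spheres is scored at 72 h as the distance in um from the sphere core edge to the edge of the migration area. Values are the mean of four manual measurements per well, normalised to DMSO.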

[4] = IUF_NPC2b_neuronal_migration_120hr: Leibniz Research Institute for Environmental Medicine (IUF) 120-hour Neural Progenitor Cell Migration Assay for Neuron Migration (NPC2b) (AID 2284300)
How it was run: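 Primary human fetal cortex neural progenitor spheres (0.3 mm) plated on poly-D-lysine/laminin in N2 differentiation medium, exposed 120 h with half-medium refresh at day 3. TUBB3-stained neuron distance from sphere core, normalized to radial glia migration, versus DMSO.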

[5] = IUF_NPC3_neuronal_differentiation_120hr: Leibniz Research Institute for Environmental Medicine (IUF) 120-hour Neuronal Differentiation Assay (NPC3) (AID 2284301)
How it was run: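 Single 0.3 mm neurospheres from human fetal cortex were plated in differentiation medium containing test compound. Medium was half-replaced on day 3. After 120 h cells were fixed, immunostained and imaged, and neuronal fraction was scored against DMSO control.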

[6] = IUF_NPC4_neurite_length_120hr: Leibniz Research Institute for Environmental Medicine (IUF) 120-hour Neuronal Morphology Assay for Neurite Length (NPC4) (AID 2284302)
How it was run: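 Read-out is mean neurite length in µm of TUBB3-positive neurons, skeletonized from high-content fluorescence images after 120 h. Single 0.3 mm primary human neural progenitor spheres differentiated on poly-D-lysine/laminin under continuous compound exposure; DMSO was baseline.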

[7] = IUF_NPC5_oligodendrocyte_differentiation_120hr: Leibniz Research Institute for Environmental Medicine (IUF) 120-hour Oligodendrocyte Differentiation Assay (NPC5) (AID 2284304; active = hit-call score of the fitted dose curve at least 0.9, where 1 is the maximum;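 also: primary human fetal neural progenitor spheres plated to migrate and differentiate; share of O4-positive cells among Hoechst nuclei found by CNN image analysis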)
How it was run: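 Primary human fetal (GW 16-19) neural progenitor spheres (0.3 mm) plated on poly-D-lysine/laminin in N2 differentiation medium, exposed from day 0 for 120 h with half-medium refresh at day 3; O4-positive cells as percent of Hoechst nuclei, CNN-identified, versus DMSO.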

[8] = IUF_NPC4_neurite_area_120hr: Leibniz Research Institute for Environmental Medicine (IUF) 120-hour Neuronal Morphology Assay for Neurite Area (NPC4) (AID 2284305; active = hit-call score of the fitted dose curve at least 0.9, where 1 is the maximum)
How it was run: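 Neurite area is read out as the mean pixel area, excluding nuclei, of skeletonized TUBB3-positive neurons imaged after 120 h. Primary human neural progenitor spheres differentiated on poly-D-lysine/laminin with compound present from day 0. Activity was referenced to DMSO controls.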

[9] = IUF_NPC2-5_cytotoxicity_72hr: Cytotoxicity Assessment at 72 hours in the Leibniz Research Institute for Environmental Medicine (IUF) Neural Progenitor Cell Migration and Differentiation Assay for Cytotoxicity (NPC2-5) (AID 2284306; active = hit-call score of the fitted dose curve at least 0.9, where 1 is the maximum;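 also: LDH release into supernatant measured by resorufin fluorescence marking membrane damage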)
How it was run: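 Membrane integrity loss was scored from fluorescence (RFU) of resorufin generated by LDH in culture supernatant, 72 h after dosing. Differentiating human progenitor spheres received seven serial compound concentrations alongside a solvent control.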

[10] = IUF_NPC2-5_cytotoxicity_120hr: Cytotoxicity Assessment at 120 hours in the Leibniz Research Institute for Environmental Medicine (IUF) Neural Progenitor Cell Migration and Differentiation Assay (NPC2-5) (AID 2284307; active = hit-call score of the fitted dose curve at least 0.9, where 1 is the maximum;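 as to AC50: LDH released into supernatant as membrane damage marker via resorufin fluorescence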)
How it was run: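 Human fetal neural progenitor spheres (0.3 mm, GW 16-19 cortex) were plated on poly-D-lysine/laminin in N2 differentiation medium and exposed for 120 h, with half-medium refresh at day 3. LDH release into supernatant was read by resorufin fluorescence.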

[11] = IUF_NPC2-5_cell_number_120hr: Cell Number Assessment at 120 hours in the Leibniz Research Institute for Environmental Medicine (IUF) Neural Progenitor Cell Migration and Differentiation Assay (NPC2-5) (AID 2284308);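 also: count of Hoechst-stained nuclei in migration zone around plated human neural progenitor spheres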
How it was run: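 Primary human fetal neural progenitor spheres (GW 16-19, 0.3 mm) plated on poly-D-lysine/laminin in N2 differentiation medium, exposed from day 0 for 120 h with half-medium refresh at day 3; Hoechst-positive nuclei counted in migration area versus DMSO control.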

[12] = IUF_NPC2-5_viability_120hr: Viability Assessment at 120 hours in the Leibniz Research Institute for Environmental Medicine (IUF) Neural Progenitor Cell Migration and Differentiation Assay (NPC2-5) (AID 2284312)
How it was run: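 Alamar blue resorufin fluorescence read after 5 days of differentiation, with compound present from day 0 and replenished at day 3. Primary hNPC spheres on laminin-coated plates, 37C; seven concentrations plus solvent control, fitted against DMSO.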

[13] = read-out: Thrombomodulin, THBD (gene 7056); experiment: BSK_LPS_Thrombomodulin: BioMAP Diversity Plus: LPS Assay for Thrombomodulin Biomarker Activity (AID 2284296); conditions: outcome: primary human HUVEC with PBMC unless noted
How it was run: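 Human umbilical vein endothelial cells co-cultured with PBMC and stimulated with LPS; cell-surface thrombomodulin measured by ELISA 24 hours after compound. Gain or loss versus DMSO; cytotoxicity checked by SRB staining in parallel cultures.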

CD69, CD69 (gene 969) = experiment: BSK_LPS_CD69: BioMAP Diversity Plus: LPS Assay for CD69 Biomarker Activity (AID 2284303); conditions: primary human HUVEC with PBMC
How it was run: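 Human umbilical vein endothelial cells co-cultured with PBMC under LPS stimulation, chemical exposure 24 h; cell-surface CD69 measured by ELISA and fitted in the positive direction versus DMSO.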

[14] = BSK_IMphg_SRB: Viability Assessment in the BioMAP Diversity Plus: IMphg Assay (AID 2284292); conditions: primary human endothelial cells with macrophages;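 also: measured one day after compound addition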
How it was run: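 Human venular endothelial cells with macrophages, 24 h after chemical dosing; total protein by 0.1% SRB staining after 10% TCA fixation, read at 560 nm. Positive-direction fitting versus DMSO baseline.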

[15] = read-out: Macrophage colony-stimulating factor (MCSF), CSF1 (gene 1435); experiment: BSK_IMphg_MCSF: BioMAP Diversity Plus: IMphg Assay for Macrophage colony-stimulating factor (MCSF) Biomarker Activity (AID 2284293); conditions: primary human endothelial cells with macrophages
How it was run: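 Co-culture of human venular endothelial cells and macrophages, 24 hours of chemical exposure. M-CSF quantified by ELISA, with parallel SRB total-protein staining for cytotoxicity; activity fitted relative to DMSO.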

[16] = read-out: Interleukin-10 (IL10), IL10 (gene 3586); experiment: BSK_IMphg_IL10: BioMAP Diversity Plus: IMphg Assay for Interleukin-10 (IL10) Biomarker Activity (AID 2284294); conditions: primary human endothelial cells with macrophages
How it was run: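 Human venular endothelial cells cocultured with macrophages, dosed 24 h; IL-10 measured by ELISA, activity relative to DMSO. Cytotoxicity assessed in parallel cultures by sulforhodamine B total-protein staining.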

[17] = BSK_IMphg_SRB.Mphg: Macrophage Viability Assessment in the BioMAP Diversity Plus: IMphg Assay (AID 2284295); conditions: primary human endothelial cells with macrophages
How it was run: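 Venular endothelial cells co-cultured with macrophages, read 24 h after dosing. Total protein measured by 0.1% SRB staining after 10% TCA fixation, absorbance at 560 nm. Fitted in positive direction against DMSO baseline.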

[18] = VALA_TUBHUV_Agonist_CellCount: Viability Assessment in the VALA Sciences human Umbilical Vein Endothelial Tubule Formation (TUBHUV) Agonism Assay (AID 2284309; active = hit-call score of the fitted dose curve at least 0.9, where 1 is the maximum)
How it was run: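 HUVEC co-cultured 1:3 with HDF for 3 days in 10 ng/ml VEGF, then compounds added in VEGF medium for a further 3 days (72 h). Nuclear-stain/CD31 imaging cell count. Positive-direction fit versus 0.1% DMSO vehicle.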

[19] = VALA_TUBIPS_Agonist_TubuleLength: VALA Sciences human iPS-derived Endothelial Tubule Formation (TUBIPS) Agonism Assay (AID 2284311; active = hit-call score of the fitted dose curve at least 0.9, where 1 is the maximum)
How it was run: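 Human iPS-derived endothelial cells were exposed to compound for 72 h. Tubule formation was imaged by high-content fluorescence and scored as gain of signal relative to DMSO vehicle (agonist mode).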

Measured: AC50

CCOP(=S)(OCC)Oc1nc(Cl)c(Cl)cc1Cl
not listed: [13] | CD69, CD69 (gene 969) | [14] | [15] | [16] | [17] | [18] | [19]
inactive: all other assays above

COC(=O)Cc1ccccc1
inactive: [13] inactive [setting not given] | CD69, CD69 (gene 969)
active: [13] 2180 nM

O=C(O)C(F)(F)C(F)(F)C(F)(F)C(F)(F)C(F)(F)C(F)(F)F
inactive: [14] | [15] | [16] | [17] | [13] | CD69, CD69 (gene 969)

O=C(O)C(F)(F)C(F)(F)C(F)(F)C(F)(F)C(F)(F)C(F)(F)C(F)(F)C(F)(F)C(F)(F)C(F)(F)F
inactive: [14] | [15] | [16] | [17] | [13] | CD69, CD69 (gene 969)
active: CD69, CD69 (gene 969) 3330 nM

O=C(O)CCC(F)(C(F)(F)F)C(F)(F)F
inactive: [14] | [15] | [16] | [17] | [13] | CD69, CD69 (gene 969)

CC(C)(C)c1cc(O)ccc1O
active: [18] 11000 nM
inactive: [19]

CC(=O)OC(c1ccccc1)C(Cl)(Cl)Cl (centres undefined)
inactive: [13] | CD69, CD69 (gene 969)

COP(=O)(OC)O/C(=C\Cl)c1cc(Cl)c(Cl)cc1Cl
active: [1] 603 nM | [2] 638 nM | [3] 1030 nM | [4] 785 nM | [5] 988 nM | [6] 466 nM | [8] 675 nM | [10] 5390 nM | [11] 356 nM | [12] 1060 nM
inactive: [9]
